Three molecules from PubChem BioAssay (EPA / NIEHS) can be followed below.

Molecules are shown by their SMILES. Activity calls are given as the source filed them. The calls were made as follows: active = hit-call score of the fitted dose curve at least 0.9, where 1 is the maximum; inactive = score below 0.9.

Read-out in test [1]: Transforming growth factor beta 1 (TGFb1), TGFB1 (gene 7040)
Description: BSK_KF3CT_TGFb1: BioMAP Diversity Plus: KF3CT Assay for Transforming growth factor beta 1 (TGFb1) Biomarker Activity (AID 2283072). To be noted: primary human keratinocytes with fibroblasts; actives raise or lower the signal. The gist of the method:
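Human keratinocyte/foreskin fibroblast co-culture; TGF-b1 measured by ELISA 24 h after dosing, fitted bidirectionally versus DMSO. Cytotoxicity checked in parallel cultures by total protein (SRB staining, 560 nm).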

Read-out in test [2]: C-C motif chemokine 2 (Homo sapiens) (UniProt P13500)
Description: BSK_KF3CT_MCP1: BioMAP Diversity Plus: KF3CT Assay for Monocyte Chemoattractant Protein 1 (MCP1/CCL2) Biomarker Activity (AID 2283073). To be noted: primary human keratinocytes with fibroblasts; actives raise or lower the signal. The gist of the method: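 KF3CT skin co-culture (keratinocytes/foreskin fibroblasts), 24 h post-dose; MCP-1 by ELISA; gain/loss of signal fit bidirectionally vs DMSO baseline.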

Read-out in test [3]: Matrix Metallopeptidase 9 (MMP9), MMP9 (gene 4318)
Description: BSK_KF3CT_MMP9: BioMAP Diversity Plus: KF3CT Assay for Matrix Metallopeptidase 9 (MMP9) Biomarker Activity (AID 2283074). To be noted: primary human keratinocytes with fibroblasts; actives raise or lower the signal. The gist of the method: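 Human keratinocyte and foreskin fibroblast co-culture exposed to chemicals for 24 h; MMP9 biomarker measured by ELISA, bidirectional fitting relative to DMSO; cytotoxicity tracked by SRB total protein staining in parallel cultures.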

Read-out in test [4]: urokinase plasminogen activator (uPA), PLAU (gene 5328)
Description: BSK_KF3CT_uPA: BioMAP Diversity Plus: KF3CT Assay for urokinase plasminogen activator (uPA) Biomarker Activity (AID 2283075). To be noted: primary human keratinocytes with fibroblasts; actives raise or lower the signal. The gist of the method:
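Primary human keratinocyte/foreskin fibroblast co-culture exposed to chemical; uPA measured by ELISA at 24 h. Bidirectional fit versus DMSO, with parallel SRB total-protein staining for cytotoxicity.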

Read-out in test [5]: CD40, CD40 (gene 958)
Description: BSK_LPS_CD40: BioMAP Diversity Plus: LPS Assay for CD40 Biomarker Activity (AID 2283076). To be noted: primary human HUVEC with PBMC; actives raise or lower the signal. The gist of the method:
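ELISA readout of CD40 in HUVEC/PBMC co-culture (BSK_LPS system), 24 h post-dosing; bidirectional curve fit, DMSO baseline; parallel SRB total-protein staining for cytotoxicity.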

Read-out in test [6]: E-selectin (Homo sapiens) (UniProt P16581)
Description: BSK_LPS_Eselectin: BioMAP Diversity Plus: LPS Assay for Eselectin Biomarker Activity (AID 2283077). To be noted: primary human HUVEC with PBMC; actives raise or lower the signal. The gist of the method:
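ELISA readout of E-selectin, 24 h post-dose, HUVEC + PBMC co-culture (LPS system). Gain or loss of signal vs DMSO baseline, bidirectional fit.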

Read-out in test [7]: Interleukin-8 (IL8), CXCL8 (gene 3576)
Description: BSK_LPS_IL8: BioMAP Diversity Plus: LPS Assay for Interleukin-8 (IL8) Biomarker Activity (AID 2283078). To be noted: primary human HUVEC with PBMC; actives raise or lower the signal. The gist of the method:
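HUVEC + PBMC co-culture, LPS-activated; test chemicals dosed, IL-8 read by ELISA at 24 h. Bidirectional curve fit vs DMSO baseline (gain or loss of signal).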

Test [8] in a line: BSK_LPS_SRB: Viability Assessment in the BioMAP Diversity Plus: LPS Assay (AID 2283079).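 Also: total protein by sulforhodamine B absorbance as a cytotoxicity measure; measured one day after compound addition; fitted in both directions against DMSO so loss or gain of signal counts.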 To be noted: primary human HUVEC with PBMC. The gist of the method: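 HUVEC + PBMC co-culture, LPS-stimulated; compound 24 h. 10% TCA fix, 0.1% SRB stain, A560. Bidirectional fit vs DMSO.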
Read-out in test [9]: Interleukin-1 alpha (IL1a), IL1A (gene 3552)
Description: BSK_LPS_IL1a: BioMAP Diversity Plus: LPS Assay for Interleukin-1 alpha (IL1a) Biomarker Activity (AID 2283080). To be noted: primary human HUVEC with PBMC; actives raise or lower the signal. The gist of the method: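 HUVEC/PBMC co-culture, LPS system; 24 h after dosing; IL-1a by ELISA; gain or loss of signal fitted bidirectionally vs DMSO baseline.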

Read-out in test [10]: Monocyte Chemoattractant Protein-1 (MCP1), CCL2 (gene 6347)
Description: BSK_LPS_MCP1: BioMAP Diversity Plus: LPS Assay for Monocyte Chemoattractant Protein-1 (MCP1) Biomarker Activity (AID 2283081). To be noted: primary human HUVEC with PBMC; actives raise or lower the signal. The gist of the method:
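ELISA read-out of MCP-1 after 24 h chemical dosing of a human umbilical vein endothelial cell/peripheral blood mononuclear cell co-culture stimulated with LPS. Gain or loss of signal fitted relative to DMSO controls.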

A short description of test [11]: BSK_LPS_PGE2: BioMAP Diversity Plus: LPS Assay for Prostaglandin E2 (PGE2) Biomarker Activity (AID 2283082). To be noted: primary human HUVEC with PBMC; actives raise or lower the signal. The gist of the method:
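HUVEC plus human PBMC co-culture stimulated with LPS; secreted PGE2 quantified by ELISA 24 h after chemical dosing. Activity fitted bidirectionally against DMSO baseline; parallel SRB staining (0.1% SRB after 10% TCA fixation, 560 nm) flags overt cytotoxicity.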

Read-out in test [12]: Macrophage colony-stimulating factor (MCSF), CSF1 (gene 1435)
Description: BSK_LPS_MCSF: BioMAP Diversity Plus: LPS Assay for Macrophage colony-stimulating factor (MCSF) Biomarker Activity (AID 2283083). To be noted: primary human HUVEC with PBMC; actives raise or lower the signal. The gist of the method:
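HUVEC + PBMC co-culture (human primary), 24 h post-dose; M-CSF by ELISA; gain/loss of signal fitted bidirectionally vs DMSO baseline.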

Read-out in test [13]: Tissue Factor, F3 (gene 2152)
Description: BSK_LPS_TissueFactor: BioMAP Diversity Plus: LPS Assay for Tissue Factor Biomarker Activity (AID 2283084). To be noted: primary human HUVEC with PBMC; actives raise or lower the signal. The gist of the method: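 HUVEC/PBMC co-culture, LPS-activated; CD142 ELISA read 24 h post-dose; bidirectional curve fit vs DMSO negative control.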

Read-out in test [14]: Tumor necrosis factor (Homo sapiens) (UniProt P01375)
Description: BSK_LPS_TNFa: BioMAP Diversity Plus: LPS Assay for Tumour Necrosis Factor alpha (TNFa) Biomarker Activity (AID 2283085). To be noted: primary human HUVEC with PBMC; actives raise or lower the signal. The gist of the method:
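Human umbilical vein endothelial cells co-cultured with PBMC and stimulated with LPS. TNFa was measured by ELISA 24 h after chemical dosing, fitted bidirectionally relative to DMSO.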

Read-out in test [15]: Vascular cell adhesion molecule 1 (VCAM1), VCAM1 (gene 7412)
Description: BSK_LPS_VCAM1: BioMAP Diversity Plus: LPS Assay for Vascular cell adhesion molecule 1 (VCAM1) Biomarker Activity (AID 2283086). To be noted: primary human HUVEC with PBMC; actives raise or lower the signal. The gist of the method: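 Human umbilical vein endothelial cells co-cultured with PBMC and stimulated with LPS; VCAM-1 measured by ELISA 24 h after dosing. Bidirectional curve fitting against DMSO baseline; cytotoxicity tracked in parallel by SRB total-protein staining.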

Read-out in the next test: CD38, CD38 (gene 952)
Description: BSK_SAg_CD38: BioMAP Diversity Plus: SAg Assay for CD38 Biomarker Activity (AID 2283087). To be noted: primary human HUVEC with PBMC; actives raise or lower the signal. The gist of the method: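 Human HUVEC plus PBMC co-culture stimulated with superantigen; CD38 measured by ELISA 24 h after chemical dosing. Fluorescence read-out, bidirectional fit against DMSO; cytotoxicity tracked in parallel by SRB and Alamar Blue.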

Read-out in test [16]: CD40, CD40 (gene 958)
Description: BSK_SAg_CD40: BioMAP Diversity Plus: SAg Assay for CD40 Biomarker Activity (AID 2283088). To be noted: primary human HUVEC with PBMC; actives raise or lower the signal. The gist of the method:
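HUVEC/PBMC co-culture, 24 h post-dose; CD40 by ELISA, fluorescence intensity; bidirectional fit vs DMSO negative control.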

Read-out in a further test: CD69, CD69 (gene 969)
Description: BSK_SAg_CD69: BioMAP Diversity Plus: SAg Assay for CD69 Biomarker Activity (AID 2283089). To be noted: primary human HUVEC with PBMC; actives raise or lower the signal. The gist of the method: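 ELISA, fluorescence read-out: CD69 on human umbilical vein endothelial cell + PBMC co-culture, 24 h post-dosing. Gain or loss of signal fitted bidirectionally against DMSO baseline.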

Read-out in test [17]: Monocyte Chemoattractant Protein-1 (MCP1), CCL2 (gene 6347)
Description: BSK_SAg_MCP1: BioMAP Diversity Plus: SAg Assay for Monocyte Chemoattractant Protein-1 (MCP1) Biomarker Activity (AID 2283090). To be noted: primary human HUVEC with PBMC; actives raise or lower the signal. The gist of the method:
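MCP-1 levels in the endothelial–PBMC SAg co-culture were quantified by ELISA at 24 h post-dosing; both increases and decreases versus DMSO scored. Cytotoxicity monitored by SRB total protein in parallel cultures.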

Read-out in test [18]: E-selectin (Homo sapiens) (UniProt P16581)
Description: BSK_SAg_Eselectin: BioMAP Diversity Plus: SAg Assay for Eselectin Biomarker Activity (AID 2283091). To be noted: primary human HUVEC with PBMC; actives raise or lower the signal. The gist of the method:
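E-selectin ELISA readout at 24 h post-dosing in human umbilical vein endothelial cell/PBMC co-culture; gain or loss of signal fitted relative to DMSO baseline.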

Sequence of Tumor necrosis factor (Homo sapiens) (P01375 whole entry, looked up): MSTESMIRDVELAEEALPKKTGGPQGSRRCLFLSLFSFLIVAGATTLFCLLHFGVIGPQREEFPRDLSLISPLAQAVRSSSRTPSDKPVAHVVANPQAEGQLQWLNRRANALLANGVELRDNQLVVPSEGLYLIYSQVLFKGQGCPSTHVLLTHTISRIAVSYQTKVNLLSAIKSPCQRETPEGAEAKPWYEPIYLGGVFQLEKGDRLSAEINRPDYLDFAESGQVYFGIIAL
Sequence of E-selectin (Homo sapiens) (P16581 whole entry, looked up): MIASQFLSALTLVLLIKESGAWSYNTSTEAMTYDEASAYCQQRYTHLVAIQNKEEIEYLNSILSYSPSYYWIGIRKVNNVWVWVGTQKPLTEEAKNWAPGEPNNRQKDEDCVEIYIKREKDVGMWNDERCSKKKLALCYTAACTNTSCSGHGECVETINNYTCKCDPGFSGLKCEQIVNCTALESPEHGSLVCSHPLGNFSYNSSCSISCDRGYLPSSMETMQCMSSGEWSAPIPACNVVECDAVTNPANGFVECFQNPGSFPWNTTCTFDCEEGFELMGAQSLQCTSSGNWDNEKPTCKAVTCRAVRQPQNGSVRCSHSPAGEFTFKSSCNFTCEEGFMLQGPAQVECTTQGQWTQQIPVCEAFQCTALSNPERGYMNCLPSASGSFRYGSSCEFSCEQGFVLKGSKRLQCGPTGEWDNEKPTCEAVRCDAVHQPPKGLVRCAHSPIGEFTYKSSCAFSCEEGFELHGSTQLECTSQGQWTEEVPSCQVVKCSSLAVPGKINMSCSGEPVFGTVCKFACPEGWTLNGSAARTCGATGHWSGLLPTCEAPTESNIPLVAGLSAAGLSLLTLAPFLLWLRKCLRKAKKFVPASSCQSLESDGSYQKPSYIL

Consider `CCCCOCCOCCOCc1cc2c(cc1CCC)OCO2`, for which the outcome in test [1], in test [2], in test [3], in [4], in [6] and in test [9] was inactive. Further, the outcome is “inactive” in test [10]; “inactive” in test [11]; “inactive” in test [12]; “inactive” in test [13]; “inactive” in test [15]; “inactive” with CD38, CD38 (gene 952). Further, the outcome in the test with CD40, CD40 (gene 958) [16] is “inactive”; in the test with CD69, CD69 (gene 969) it was “inactive”; in test [17] it was “inactive”; in [18] it was “inactive”. Moreover, the AC50 (as a rule, the midpoint of the concentration-response curve, whichever way the signal moves) in the test with CD40, CD40 (gene 958) [5] was 20 µM (active); in test [7], 13.3 µM (active); in test [8], 12.1 µM (active); in test [14] it was 25.3 µM (active).

Consider `COC(=O)c1ccccc1C(=O)O`, for which the outcome was “inactive” in test [1]; “inactive” in [3]; “inactive” with CD40, CD40 (gene 958) [5]; “inactive” in [6]; “inactive” in [8]; “inactive” in test [9]. Besides, the outcome was “inactive” in [10]; “inactive” in [11]; “inactive” in test [12]; “inactive” in test [13]; “inactive” in [15]; “inactive” with CD38, CD38 (gene 952). For the same molecule, the outcome with CD69, CD69 (gene 969) was “inactive”; in test [17] it was “inactive”. For the same molecule, the AC50 in the test with CD40, CD40 (gene 958) [16] is 6.97 µM (active); in test [18], 5.96 µM (active).

Regarding `CCC(C)OC(=O)N1CCCCC1CCO` (stereo not drawn), the outcome in [1] was “inactive”; in test [3], “inactive”; with CD40, CD40 (gene 958) [5], “inactive”; in test [6] it was “inactive”; in test [8], “inactive”; in [9], “inactive”. In addition, the outcome in test [10], in test [11], in [12], in test [13], in test [14] and in test [15] was inactive. The outcome in the test with CD38, CD38 (gene 952) was “inactive”; with CD40, CD40 (gene 958) [16] it was “inactive”; in the test with CD69, CD69 (gene 969), “inactive”; in [17] it was “inactive”; in test [18] it was “inactive”.
